# High-throughput results deposited in PubChem BioAssay by several laboratories.
# The list is not random: actives were taken first. Their share in the collection is about 2.2%.
# Ba/F3 V617F tox – loss of viability in JAK2V617F-driven Ba/F3 cells; 220,000 compounds, 1.1% hits; Ba/F3 EpoR-JAK2V617F viability, ATP luminescence; inhibition, % at 5.6 µM;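 active means inhibition above the campaign mean plus 3 SD over all tested compounds, cut at about 24% in these data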;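 further: cytokine-independent growth of Ba/F3 cells driven by EpoR plus mutant JAK2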
# IEC-6 tox – kills IEC-6 intestinal cells in KLF5 counter-screen; IEC-6 cytotoxicity, luminescence viability; 290,000 compounds, 0.78% hits; AID 1825; inhibition, % at 5 µM; in the data active means inhibition above about 22%
# aSyn 5UTR inh – 5' untranslated region of α-synuclein, MLPCN primary screen; inhibition, % (tested at 7.5 µM); alpha-synuclein 5'UTR reporter, inhibitor activity; 300,000 compounds, 0.82% hits; in the data active means inhibition above about 60%;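 further: H4 neuroglioblastoma cells stably carrying SNCA 5'UTR luciferase fusion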
# KLF5 inh – suppresses KLF5 promoter-driven expression; AID 1700; DLD-1 KLF5 promoter-luciferase reporter, luminescence; 290,000 compounds, 0.23% hits; inhibition, % at 5 µM;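 active means inhibition above a per-plate limit of that plate's mean compound inhibition plus 3 SD, cut at about 60% in these data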;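 further: higher means less KLF5 promoter-driven luciferase light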
# APP 5UTR inh – APP translation inhibition | SH-SY5Y APP 5'UTR-luciferase reporter, luminescence | 190,000 compounds, 0.82% hits | inhibition, % at 2 µM;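 active means inhibition above a set limit, derived from the sample mean plus 3 SD, cut at about 45% in these data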
# BaF3 parental – reduces parental Ba/F3 cell viability, JAK2V617F counter-screen; CellTiter-Glo ATP luminescence; inhibition, % at 5.6 µM; 220,000 compounds, 1.1% hits; AID 1486;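 active means inhibition above a per-campaign cutoff, the mean inhibition of all tested compounds plus 3 SD, cut at about 27% in these data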
# Hits are given with their value; n = inactive; x = not tested or not shown.
SMILES,Ba/F3 V617F tox,IEC-6 tox,aSyn 5UTR inh,KLF5 inh,APP 5UTR inh,BaF3 parental
Cn1c(SCCOc2ccccc2Cl)nnc1-c1cccs1,35,n,n,n,n,37
Cc1ccc2cc(CN(CC3CCCO3)C(=S)Nc3ccccc3)c(=O)[nH]c2c1C (stereo not drawn),n,n,72,n,53,n
CCS(=O)(=O)c1cc([N+](=O)[O-])c(Sc2ccccc2NC(C)=O)s1,n,n,n,n,x,n
CCS(=O)(=O)c1ccc(OC)c(N=Nc2ccc(O)c3ncccc23)c1,n,n,65.8,n,67.4,n
COc1ccc(NC(=O)C(Cl)=C(Cl)Cl)cn1,n,n,n,n,n,n
COc1ccc(NC(=O)CSCC(=O)Oc2c(OC)cccc2OC)cc1,x,x,n,x,x,x
CCn1c2c(c(=N)c3c1CCC3)CCCC2,30,n,n,n,x,50
CC(=O)N1C=Cc2c(c(C)c3c([nH]c4ccccc43)c2C)C1,80,69,x,n,x,69
Cn1c(SCn2nnc3ccccc3c2=O)nc2ccccc2c1=O,n,n,n,n,n,n
O=C(COC(=O)C1CCC1)Nc1cc(S(=O)(=O)N2CCCCC2)ccc1Cl,x,x,n,x,x,x
Cc1cnc(NC(=O)c2cc3c(s2)CCCC3)s1,n,n,65.4,n,n,n
CCN1CCN(C(c2ccc(C(F)(F)F)cc2)c2ccc3cccnc3c2O)CC1 (stereo not drawn),x,n,n,n,x,x
Nc1ccc(-c2nc3c(Cl)cc(N)cc3[nH]2)cc1,n,n,85,n,63,n
C=CCn1c(O)c(N=NC(=S)Nc2ccc(OC)cc2)c2ccccc21,n,n,84,n,n,n
CCC1C/C(=C\c2cccnc2)C(=O)/C(=C/c2cccnc2)C1 (stereo not drawn),n,30.2,x,n,94.8,n
COc1cc(/C=N/NC(=O)C(Cc2c[nH]c3ccccc23)NC(=O)OCC(C)C)cc([N+](=O)[O-])c1OCc1ccccc1 (stereo not drawn),95,n,n,n,n,100
CN1/C(=C\C=[N+](C)c2ccccc2)C(C)(C)c2ccccc21,75.3,n,n,n,n,65.6
Clc1ccc(-c2cn(-c3ccc(Cl)cc3)c3[n+]2CCCCC3)cc1,46,n,n,n,x,62
CCOC(=O)c1c(C)oc2cc(Cl)c(O)c(CN(C)C)c12,n,n,n,n,x,n
O=C(Cc1ccc(-c2ccccc2)cc1)NCc1ccccc1,81,78,104,n,93,81
O=C(Nc1ncccc1O)c1ccc2c(c1)OCCO2,x,x,n,x,x,x
COc1ccc(-n2c(-c3ccc(Cl)cc3)c[n+]3c2CCCCC3)cc1,72,n,n,n,x,66
CCN(c1ccccc1)S(=O)(=O)c1ccc(C(=O)Nc2nnc(C3CC3)o2)cc1,n,n,71,n,n,n
Cc1ccc(C(=O)Nc2cccc(C(F)(F)F)c2)cc1Nc1ncnc2nc[nH]c12,x,x,77.9,x,x,x
CC[n+]1c(/C=C/c2c[nH]c3ccccc23)ccc2cc(C)ccc21,91,n,x,n,n,79
SMILES,Ba/F3 V617F tox,IEC-6 tox,aSyn 5UTR inh,KLF5 inh,APP 5UTR inh,BaF3 parental
CC(C)Oc1ccccc1C1Nc2ccccc2C(=O)N1c1ccc2c(c1)OCCO2 (stereo not drawn),n,n,68,n,n,n
CCOC(=O)C1=C(N)n2c(s/c(=C\c3ccncc3)c2=O)=C(C(=O)OCC)C1c1ccncc1 (stereo not drawn),n,n,n,n,n,n
COC(=O)c1sccc1NC(=O)c1c(C)c(-c2cccc(Cl)c2)nc2ccccc12,n,n,n,n,50,n
COC(=O)c1c(NC(=O)Cc2ccccc2)sc2c1CCN(C(C)C)C2,x,n,n,n,x,x
Cc1cccc(N=Nc2ccc(O)c3ncccc23)c1,n,n,73.0,n,72.4,n
O=C(COc1ccc(C(=S)N2CCCC2)cc1)Nc1ccccc1C(F)(F)F,x,n,n,n,x,x
CCC(C)(C)c1ccc(OCCCC[n+]2cccc(C)c2C)c(C(C)(C)CC)c1,99,n,101,n,x,99
O=C(Nc1cnn(Cc2c(Cl)cccc2Cl)c1)C(c1ccccc1)c1ccccc1,n,n,n,n,78,n
c1c2c(cc3sc(N4CCOCC4)nc13)OCCO2,n,n,94.2,n,n,n
Cc1cccc(Nc2c3c(nc4ccccc24)CCC3)c1,n,n,n,n,x,n
O=[N+]([O-])c1nn(-c2ccccc2)n(O)c1=NC1CCN(Cc2ccccc2)CC1,n,n,76,n,n,n
COC(=O)Nc1ccc(S(=O)(=O)N2CCCc3ccccc32)cc1,85,74,84,n,90,79
COc1ccc(-c2cnnc(N/N=C/c3ccc(O)cc3)n2)cc1,n,n,n,n,n,n
CC1CCCCC1NC(=O)CCn1c(=O)sc2ccccc21 (stereo not drawn),x,n,n,n,x,x
O=C(Nc1cccc(C(F)(F)F)c1)Nc1ccc(N2CCCC2)c(S(=O)(=O)Nc2ccccc2Cl)c1,n,n,93,n,n,n
CCC1CN(S(=O)(=O)c2ccc3c(c2)NC(=O)CC(=O)N3)c2cc(Cl)ccc2O1 (stereo not drawn),x,n,n,n,x,x
COc1ccc(NC(=O)COC(=O)c2c3c(nc4ccccc24)CCCC3)cc1Cl,n,n,n,n,n,n
COc1ccccc1-c1nnc(NC(=O)c2ccc(S(=O)(=O)N(C)C)cc2)o1,n,n,n,n,n,n
COC(=O)CCCNC(=O)CCc1nnc(-c2ccc(-c3ccccc3)cc2)o1,x,n,77,n,x,x
CCCOc1ccc(/C=C/C(=O)Nc2ccc([N+](=O)[O-])cc2)cc1,n,n,68.0,n,n,n
CCOc1ccc(N(CC(=O)Nc2ccc(C)cc2)S(=O)(=O)c2c(C)noc2C)cc1,n,n,n,n,n,n
COc1ccc(NS(=O)(=O)c2cc(NC(=O)CC3CCCC3)ccc2N2CCOCC2)cc1,n,n,n,n,n,32.2
CCc1c(C)nc2ncnn2c1NCCc1ccccc1,n,n,n,n,n,n
COc1ccc(Cl)cc1-n1c(C)ccc1C,n,n,n,n,n,n
CCOC(=O)/C(=N\Nc1ccc(Br)cc1)N1CCN(c2ccccc2OC)CC1,n,n,x,n,n,n
SMILES,Ba/F3 V617F tox,IEC-6 tox,aSyn 5UTR inh,KLF5 inh,APP 5UTR inh,BaF3 parental
CCCCn1c(O)c(/C=C2\C=NN=C2c2ccccc2)sc1=S,n,n,n,n,n,n
CN1/C(=C\C(=O)COC(=O)CNC(=O)c2ccccc2F)C(C)(C)c2ccccc21,n,n,n,n,x,n
O=C(CCc1ccccc1)Nc1ncc2c(n1)CCCC2=O,n,n,n,n,n,n
CCOC(=O)Cc1csc(NC(=O)c2c(O)c3ccccc3n(CC(C)C)c2=O)n1,n,n,75,n,x,n
COc1cccc(C(=O)N/N=C(/CCC(=O)O)c2ccccc2)c1,n,n,n,n,n,n
c1sc2[n+](c1C13CC4CC(CC(C4)C1)C3)CCS2,63,n,n,n,n,61
O=c1oc(-c2cccs2)nc2ccccc12,n,n,n,n,n,n
CC(=O)c1ccc(OCCCC(=O)Nc2cccc(-c3nn[nH]n3)c2)cc1,x,n,n,n,x,x
CCN(C(=O)Cn1cc(C(=O)C(=O)N2CCOCC2)c2ccccc21)c1ccccc1,x,n,n,n,x,x
